KB-3-1 cytotox = kills parental KB-3-1 adenocarcinoma cells. Potency, µM (doses to about 46.1 µM), usual class: cytotoxic. hit rate 1.4% among 400,000. KB-3-1 viability, CellTiter-Glo ATP luminescence, 72 h; note: % is set by controls: 0 for no effect and ±100 for the full control effect; nearly all actives have a fitted effect of over 60% in size
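KB-3-1 parental drug-naive adenocarcinoma cells in DMEM/10% FBS, incubated 72 h at 37 C with pin-transferred compounds across a concentration series. Viability by CellTiter-Glo luminescence; concentration-response curves fitted after normalization.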
SW480 rereplic = DNA re-replication induction in SW480 cells | Potency, µM (top dose mostly 46.1 µM), without a hit: at the top dose re-replication activation, usual class: activators | SW480 DNA re-replication, Hoechst DNA content imaging, 48 h | hit rate 1.8% among 340,000; note: % of control where 0% means no effect; nearly all actives have a fitted effect of over 55% in size
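First, 250 cells per well were seeded. Next, compound or vehicle (23 nL) was pinned in, plates sat 48 hr at 37 C. Finally Hoechst was added for 40 min before fluorescence scanning.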
MCF10A rereplic = inducers of DNA re-replication in MCF 10A breast cells; MCF 10A DNA re-replication, Hoechst nuclear intensity, 48 h; Potency, µM (top dose mostly 46.1 µM), without a hit: at the top dose activity, positive = re-replication, hits mostly activators; hit rate 2.9% among 350,000; note: % of control where 0% means no effect; nearly all actives have a fitted effect of over 50% in size
KB-V1 MDR tox = KB-V1 MDR subline cytotoxicity | Potency, µM (series often up to 46.1 µM), usual class: cytotoxic | KB-V1 MDR cells viability, CellTiter-Glo, 72 h | AID 1347076 | hit rate 3.4% among 400,000; note: % is set by controls: 0 for no effect and ±100 for the full control effect; nearly all actives have a fitted effect of over 60% in size
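Cells of the MDR subline KB-V1 are plated, dosed with compound at multiple concentrations, and incubated 72 h at 37 degrees C; CellTiter-Glo is then added and luminescence read after 10 min.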
ELG1 DNA repair = blocks ELG1-dependent DNA repair in HEK293T cells; HEK293T ELG1-luciferase reporter, luminescence, 16 h; DNA damage induced by 5-fluorouridine; Potency, µM (series often up to 46.1 µM), inactives show top-dose activity change, negative = inhibition, actives largely listed as inhibitors; hit rate 2.3% among 330,000; note: % is set by controls: 0 for no effect and ±100 for the full control effect; nearly all actives have a fitted effect of over 55% in size
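Cells (2,000 per well) received 5-fluorouridine plus test compound or DMSO and were incubated 16 hr at 37 °C, 5% CO2. Luciferase activity was read by luminescence 30 min after ONE-Glo addition; signal suppression marked inhibition of damage-induced ELG1 function.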
Starred values were filed as active, the others as inactive; [ ] = remark or other dose. Shown are actives, neighbours in structure and some others; about 8.1% of the full set was active somewhere. Calls come from the whole dose curve; as a rule, active = well fitted curve in the direction sought with a large enough effect; inconclusive = small, poorly fitted or top-dose-only effect, or another doubt; inactive = no such curve, though single readings can be large; an effect the other way counts as inactive or inconclusive. Potency is the fitted concentration of half-maximal effect.

Cc1cccn2c(=O)c3c(nc12)N1CCc2ccccc2C1C1(C3)C(=O)NC(=O)N(C)C1=O (configuration not stated) was read as KB-3-1 cytotox inactive, SW480 rereplic -2%, MCF10A rereplic -5%, KB-V1 MDR tox inconclusive and ELG1 DNA repair 13µM*.
Screening N#Cc1cccc(NC(=O)CSc2nc3c(cc2C#N)N2CCC3CC2)c1 returned KB-3-1 cytotox inconclusive and KB-V1 MDR tox inactive.
CCCC(=O)NC1=C(N2CC2)C(=O)C(NC(=O)CCC)=C(N2CC2)C1=O was read as KB-3-1 cytotox inactive, SW480 rereplic 2.3µM*, MCF10A rereplic inconclusive and KB-V1 MDR tox inactive.
Screening CC(C)CCNC(=O)CSc1nc2ccccc2c(=O)[nH]1 returned KB-3-1 cytotox inactive, SW480 rereplic -12%, MCF10A rereplic 2%, KB-V1 MDR tox 16µM* and ELG1 DNA repair 23%.
`CC(C)(C)n1ncc2c(=O)n(Cc3cccc(Cn4cnc5c(cnn5C(C)(C)C)c4=O)c3F)cnc21` gave KB-3-1 cytotox inconclusive, SW480 rereplic 3%[9.22 µM], MCF10A rereplic -12%, KB-V1 MDR tox inconclusive and ELG1 DNA repair 8.2µM*.
For CC(C)OP(=O)(Oc1ccc(C(O)C(Cl)(Cl)Cl)cc1)OC(C)C (configuration not stated) the results were KB-3-1 cytotox inactive, SW480 rereplic -6%, MCF10A rereplic -6%, KB-V1 MDR tox inactive and ELG1 DNA repair 18µM*.
CC1Cc2ccccc2N1Cc1cccc(S(=O)(=O)N(C)C)c1 (configuration not stated) was read as KB-3-1 cytotox inactive, SW480 rereplic 1%, MCF10A rereplic inconclusive, KB-V1 MDR tox inactive and ELG1 DNA repair -23%.
`COC1C(O)C(C)OC(OC2C(Oc3cccc4c(O)c5c(=O)oc6ccc(C)c7c(=O)oc(c34)c5c67)OC(C)C(O)C2O)C1O` (configuration not stated) gave KB-3-1 cytotox 15µM*, SW480 rereplic 21µM*, MCF10A rereplic 8.2µM* and KB-V1 MDR tox inactive.
For CCC1(O)C(=O)OCc2c1cc1n(c2=O)Cc2cc3c(N)cccc3nc2-1 (configuration not stated) the results were KB-3-1 cytotox 0.21µM*, SW480 rereplic inconclusive, MCF10A rereplic -10% and KB-V1 MDR tox 1.5µM*.
Screening COc1cc(N)c(Cl)cc1C(=O)N[C@@H]1CN2CCC1CC2 returned SW480 rereplic 1% and MCF10A rereplic 14%.
Screening c1ccc(C2(N3CCCC3)CCCCC2)cc1 returned SW480 rereplic -6% and MCF10A rereplic 4%.
CCN(CC)P(=S)(c1c(C)nc2ccccn12)c1c(C)nc2ccccn12 was read as KB-3-1 cytotox inconclusive, SW480 rereplic 10µM*, MCF10A rereplic 65%, KB-V1 MDR tox inactive and ELG1 DNA repair -14%.
For O=C(c1cc(-c2ccccc2)nc2ccccc12)N1CCC2(CC1)OCCO2 the results were KB-3-1 cytotox inactive, SW480 rereplic -11%, MCF10A rereplic 1%, KB-V1 MDR tox inconclusive and ELG1 DNA repair -1%.
Screening COc1ccc(/C=C/c2nc3ccccc3c(=O)n2-c2ccc(C)cc2)cc1O returned KB-3-1 cytotox inactive and KB-V1 MDR tox inactive.
`COC(=O)C1=C(c2ccc(F)cc2OCc2ccccc2)C[C@@H]2CC[C@H]1N2C(=O)NCc1ccc(C(F)(F)F)cc1` gave KB-3-1 cytotox inactive, SW480 rereplic -5%, MCF10A rereplic 15µM*, KB-V1 MDR tox inactive and ELG1 DNA repair inconclusive.
COC1=C[C@@H]2C3=C([C@@H]2C1=O)[C@@H](NC(C)=O)CCc1cc(OC)c(OC)c(OC)c13 was read as KB-3-1 cytotox inactive, SW480 rereplic -37%, MCF10A rereplic -7%, KB-V1 MDR tox inactive and ELG1 DNA repair 13%.
For Cc1cccc(-n2c(CC3C(=O)Nc4ccc(C)cc43)nc3ccccc3c2=O)c1 (configuration not stated) the results were KB-3-1 cytotox inactive and KB-V1 MDR tox inactive.
`O=Cc1cn(Cc2ccc(Br)cc2)c2ccccc12` gave KB-3-1 cytotox 10µM*, SW480 rereplic -5%, MCF10A rereplic 6%, KB-V1 MDR tox inconclusive and ELG1 DNA repair -26%.
For O=C1CC(c2ccc(F)cc2)c2c(c3ccccc3oc2=O)O1 (configuration not stated) the results were KB-3-1 cytotox inactive and KB-V1 MDR tox inactive.

Screening results from PubChem.
